Anthrax LF inh2: inhibitors of Bacillus anthracis lethal factor protease; P15917; multiplex microsphere protease cleavage assay, LF; inhibition, % at 10 µM; 360,000 tested, 0.12% active
Autofluor counter: counter-screen for toxin protease inhibitors: compound fluorescence; compound autofluorescence counterscreen, microsphere flow cytometry; active compounds read high; fluorescence intensity (concentration not given with the values); AID 624483; 360,000 tested, 3.1% active; in the data active means fluorescence intensity above about 16000; inconclusive means no clear call, values can overlap the other calls
BoNT-F LC inh: blocks Botulinum neurotoxin F light chain protease | Multiplex microsphere protease cleavage assay, flow cytometry | inhibition, % at 10 µM | 360,000 tested, 0.22% active; in the data active means inhibition above about 35%, passing the limit was not always enough; inconclusive means no clear call, values can overlap the other calls
BH1578 lux ind: induces V. cholerae light production without autoinducers | AID 588436 | activation, % at 18.7 µM | V. cholerae BH1578 lux reporter, luminescence, 6 h | 350,000 tested, 0.16% active; in the data active means activation mostly above about 9.7%, no sharp cut-off; inconclusive means no clear call, values can overlap the other calls; inactive means mostly below about 3.7%
BoNT-A LC inh2: blocks Botulinum neurotoxin A light chain protease | multiplex microsphere protease substrate cleavage, flow cytometry | 360,000 tested, 0.17% active | inhibition, % at 10 µM
MazF activator: increases E. coli MazEF RNase cleavage of RNA | P0AE70 | FAM/BHQ RNA-DNA oligo cleavage fluorescence, 5 h | activation, % at 20 µM | 350,000 tested, 0.32% active; in the data active means activation above about 50%
Target sequence (P0AE70 whole entry, looked up): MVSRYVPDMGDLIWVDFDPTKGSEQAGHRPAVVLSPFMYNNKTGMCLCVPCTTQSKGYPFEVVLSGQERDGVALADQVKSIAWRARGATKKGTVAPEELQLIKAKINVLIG
Hits are given with their value. Sampled rows, rich in hits. Any-hit rate of the full collection: about 3.9%. Unless noted, no stated cut-off is given here; in the data, active means inhibition above about 30%; inconclusive means no clear call, values can overlap the other calls; inactive means below that.

For CC(C)(C)c1ccc(OCC(=O)N2CCCCCC2)c(Br)c1 the results were Anthrax LF inh2 inactive, Autofluor counter inactive, BoNT-F LC inh inactive, BH1578 lux ind inactive, BoNT-A LC inh2 inactive and MazF activator inactive.
For CC1CC2(C)Oc3ccccc3C3OCC1(CO)C(C)C32 (stereo not given) the results were Anthrax LF inh2 inactive, Autofluor counter 19211, BoNT-F LC inh inactive, BH1578 lux ind inactive, BoNT-A LC inh2 inactive and MazF activator inactive.
`O=C(NCc1ccc2c(c1)OCO2)c1ccc2c(c1)C(=O)N(Cc1cccnc1)C2=O` gave Anthrax LF inh2 inactive, Autofluor counter inactive, BoNT-F LC inh inactive, BH1578 lux ind inactive, BoNT-A LC inh2 inactive and MazF activator inactive.
`Nc1cc(=O)[nH]c(SCC(=O)Nc2ccc3c(c2)CCC3)n1` gave Anthrax LF inh2 inactive, Autofluor counter inactive, BoNT-F LC inh inactive, BH1578 lux ind inactive, BoNT-A LC inh2 inactive and MazF activator inactive.
`CCOC(=O)c1cc(OC(=O)c2ccccc2Br)n(-c2ccccc2)n1` gave Anthrax LF inh2 inactive, Autofluor counter inactive, BoNT-F LC inh inactive, BH1578 lux ind inactive, BoNT-A LC inh2 inactive and MazF activator inactive.
Screening Cc1noc(NS(=O)(=O)c2ccc(NC(=O)c3cc4ccccc4o3)cc2)c1C returned Anthrax LF inh2 inactive, Autofluor counter inactive, BoNT-F LC inh inactive, BH1578 lux ind inactive, BoNT-A LC inh2 inactive and MazF activator inactive.
Screening CCC(=O)NC(=S)NNC(=O)c1ccc([N+](=O)[O-])cc1 returned Anthrax LF inh2 inactive, Autofluor counter 20381, BoNT-F LC inh inactive, BH1578 lux ind inactive, BoNT-A LC inh2 inactive and MazF activator inactive.
COCc1cnc(C)nc1N was read as Anthrax LF inh2 inactive, Autofluor counter inactive, BoNT-F LC inh inactive, BH1578 lux ind inactive, BoNT-A LC inh2 inactive and MazF activator inactive.
For Cc1ccc(OCC(=O)N2CCCCC2)c(Br)c1 the results were Anthrax LF inh2 inactive, Autofluor counter 17161, BoNT-F LC inh inactive, BH1578 lux ind inactive, BoNT-A LC inh2 inactive and MazF activator inactive.
CCOc1ccccc1C(=O)Nn1c(C2CCC2)nc2ccccc2c1=O was read as Anthrax LF inh2 inactive, Autofluor counter inactive, BoNT-F LC inh inactive, BH1578 lux ind inactive, BoNT-A LC inh2 inactive and MazF activator inactive.
`Cc1cc2nc3c(nc2cc1C)C(O)=C3O` gave Anthrax LF inh2 inactive, Autofluor counter inactive, BoNT-F LC inh inactive, BH1578 lux ind inactive, BoNT-A LC inh2 inactive and MazF activator inactive.
CCCCOc1ccc(/C=C/C(=O)NCCc2nc3ccccc3[nH]2)cc1 was read as Anthrax LF inh2 inactive, Autofluor counter 21858, BoNT-F LC inh inactive, BH1578 lux ind inactive, BoNT-A LC inh2 inactive and MazF activator inactive.
`COc1cccc(N(C(=O)Cn2nnc(-c3cccs3)n2)C(C(=O)NC2CCCCC2)c2ccncc2)c1` (stereo not given) gave Anthrax LF inh2 inactive, Autofluor counter inactive, BoNT-F LC inh inactive, BH1578 lux ind inactive, BoNT-A LC inh2 inactive and MazF activator inactive.
`CCOC(=O)c1c(C)n(CC(COC(C)=O)OC(C)=O)c2ccc(OC(C)=O)cc12` (stereo not given) gave Anthrax LF inh2 inactive, Autofluor counter 16360, BoNT-F LC inh inactive, BH1578 lux ind inactive, BoNT-A LC inh2 inactive and MazF activator inactive.
For Cc1ccc(S(=O)(=O)NNC(=O)c2ccccc2O)cc1 the results were Anthrax LF inh2 inactive, Autofluor counter inactive, BoNT-F LC inh 39, BH1578 lux ind inactive, BoNT-A LC inh2 inactive and MazF activator inactive.
Screening O=C(c1ccc(Cl)c(S(=O)(=O)NCc2ccccc2)c1)N1CCN(c2ccccn2)CC1 returned Anthrax LF inh2 inactive, Autofluor counter 18872, BoNT-F LC inh inactive, BH1578 lux ind inactive, BoNT-A LC inh2 inactive and MazF activator inactive.
For CC(=O)Nc1ccc(S(=O)(=O)N2CCC(C(=O)NCc3ccncc3)CC2)cc1 the results were Anthrax LF inh2 inactive, Autofluor counter inactive, BoNT-F LC inh inactive, BH1578 lux ind inactive, BoNT-A LC inh2 inactive and MazF activator inactive.
Screening NC1=NC2(CCCCC2)N=C(Nc2ccc(F)cc2F)N1 returned Anthrax LF inh2 inactive, Autofluor counter 24883, BoNT-F LC inh inactive, BH1578 lux ind inactive, BoNT-A LC inh2 inactive and MazF activator inactive.
`Cc1ccc(/C=C/S(=O)(=O)NCC(=O)OCC(=O)N2CC(=O)Nc3ccccc32)cc1` gave Anthrax LF inh2 inactive, Autofluor counter inactive, BoNT-F LC inh inactive, BH1578 lux ind inactive, BoNT-A LC inh2 inactive and MazF activator inactive.
`COc1cc(-c2nn3c(COc4ccccc4)nnc3s2)cc(OC)c1OC` gave Anthrax LF inh2 inactive, Autofluor counter 23486, BoNT-F LC inh inactive, BH1578 lux ind inactive, BoNT-A LC inh2 inactive and MazF activator inactive.
`Cc1cccc2c1cnn2C(=O)CCC(=O)NCC(C)c1ccccc1` (stereo not given) gave Anthrax LF inh2 inactive, Autofluor counter inactive, BoNT-F LC inh inactive, BH1578 lux ind inactive, BoNT-A LC inh2 inactive and MazF activator inactive.
